Measurements reported in PubChem BioAssay (EPA / NIEHS).
Where “and” joins values, the source holds several entries; their conditions need not be identical. Identical values can stand only once. Inconclusive results are not listed. More than one record can exist for a structure, and the calls need not agree. Calls of active or inactive are those of the source. The calls were made as follows: active = hit-call score of the fitted dose curve at least 0.9, where 1 is the maximum; inconclusive = response in the unintended direction; inactive = score below 0.9.

target: human Retinoic Acid Receptor gamma (RARg), RARG (gene 5916) (UniProt P13631); assay: ATG_RARg_TRANS: Attagene TRANS-FACTORIAL HepG2 Assay for human Retinoic Acid Receptor gamma (RARg) (AID 2283009);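 as to AC50: AC50 is for reporter induction above DMSO meaning RARg activation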
Sequence (P13631 whole entry, looked up): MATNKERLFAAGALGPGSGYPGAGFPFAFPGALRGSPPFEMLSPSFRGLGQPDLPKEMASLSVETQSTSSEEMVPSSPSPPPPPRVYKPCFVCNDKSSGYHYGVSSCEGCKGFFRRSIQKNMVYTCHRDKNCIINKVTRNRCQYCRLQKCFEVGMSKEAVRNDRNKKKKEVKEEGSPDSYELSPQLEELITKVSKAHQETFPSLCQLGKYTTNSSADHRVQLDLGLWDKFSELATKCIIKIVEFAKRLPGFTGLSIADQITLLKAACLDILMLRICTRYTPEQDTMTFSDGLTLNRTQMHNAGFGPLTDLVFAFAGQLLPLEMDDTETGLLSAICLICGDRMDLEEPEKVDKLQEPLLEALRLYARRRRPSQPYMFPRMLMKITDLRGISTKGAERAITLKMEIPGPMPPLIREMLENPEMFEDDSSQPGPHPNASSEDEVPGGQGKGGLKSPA
Procedure: ATG_TRANS is a cell-based, multiplexed-readout assay that uses HepG2, a human liver cell line, with measurements taken at 24 hours after chemical dosing in a 24-well plate.ATG_RARg_TRANS is one of 30 assay component(s) measured or calculated from the ATG_TRANS assay. It is designed to make measurements of mRNA induction, a form of inducible reporter, as detected with fluorescence intensity signals by Reverse transcription polymerase chain reaction (RT-PCR) and Capillary electrophoresis technology.Data from the assay component ATG_RARg_TRANS was analyzed into 1 assay endpoint. This assay endpoint, ATG_RARg_TRANS, was analyzed in the positive analysis fitting direction relative to DMSO as the negative control and baseline of activity. Using a type of inducible reporter, measures of mRNA for gain-of-signal activity can be used to understand the reporter gene at the transcription factor-level as they relate to the gene RARG. Furthermore, this assay endpoint can be referred to as a primary readout, because this assay has produced multiple assay endpoints where this one serves a reporter gene function. To generalize the intended target to other relatable targets, this assay endpoint is annotated to the nuclear receptor intended target family, where the subfamily is non-steroidal.
Human liver HepG2 cells are transiently transfected with multiple reporter transcription units (MRTUs) in 6-well plates using FuGene 6 reagent (Roche; 3 ml FuGene/1 mg DNA). The MRTU constructs are regulated by a cis-regulating element (promoter). […] A major difference between the CIS and TRANS system is that in CIS activities of endogenous TFs are measured, whereas the TRANS assay evaluates changes in activities of exogenous, chimeric NR-Gal4 proteins. […] At the end of 24 hour incubation, total RNA was isolated using TriZol reagent (Invitrogen). The isolated RNA is then reverse-transcribed using oligo(dT) primer and Mo-MLV reverse transcriptase (Invitrogen) with DNAse I (Ambion) treatment for 30 min. The one-tenth of the produced cDNA was amplified by PCR using Taq DNA polymerase (Invitrogen) and two reporter sequence-specific primers. The PCR products were fluorescently labeled by primer extension with 6-arboxyfluorescein (6-FAM) 5'-labeled reporter sequence-specific primer (2 min at 95 C, 20 s at 68 C and 10 min at 72 C) and these products were digested with 5U of HpaI (New England Biolabs) for 2h at 37 C. […] The raw capillary electrophoresis data was processed using Attagraph software (Attagene).

Row | SMILES | outcome | AC50
1 | CCc1ccc(C(=O)NN(C(=O)c2cc(C)cc(C)c2)C(C)(C)C)cc1 | inactive | –
2 | Cc1[nH]c(=O)n(C(C)(C)C)c(=O)c1Cl | inactive | –
3 | ClC1C(Cl)C(Cl)C(Cl)C(Cl)C1Cl (stereo not given) | inactive | 6.81 µM (active) and 8.7 µM (active)
4 | COP(=S)(OC)Oc1ccc(SC)c(C)c1 | inactive | –
5 | CC(C)(C)C(O)C(Oc1ccc(Cl)cc1)n1cncn1 (stereo not given) | inactive | –
6 | O=[N+]([O-])/N=C1\NCCN1Cc1ccc(Cl)nc1 | inactive | –
7 | COC(=O)c1ccccc1S(=O)(=O)NC(=O)Nc1nc(C)nc(OC)n1 | inactive | –
8 | COc1nn(CSP(=S)(OC)OC)c(=O)s1 | inactive | –
9 | Clc1ccccc1-c1nnc(-c2ccccc2Cl)nn1 | inactive | –
10 | CC(C)(C)C(O)/C(=C\c1ccc(Cl)cc1Cl)n1cncn1 (stereo not given) | inactive | –
11 | CCC(C)Nc1c([N+](=O)[O-])cc(C(C)(C)C)cc1[N+](=O)[O-] (stereo not given) | inactive | –
12 | C[C@H]1[C@H](c2ccc(Cl)cc2)SC(=O)N1C(=O)NC1CCCCC1 | inactive | –
13 | OCCOc1ccccc1 | inactive | –
14 | O=[N+]([O-])c1c(Cl)c(Cl)c(Cl)c(Cl)c1Cl | inactive | –
15 | CCCN(CCOc1c(Cl)cc(Cl)cc1Cl)C(=O)n1ccnc1 | inactive | –
16 | CCS(=O)(=O)c1cccnc1S(=O)(=O)NC(=O)Nc1nc(OC)cc(OC)n1 | inactive | –
17 | COC(=O)c1ccccc1CS(=O)(=O)NC(=O)Nc1nc(OC)cc(OC)n1 | inactive | –
18 | C#CCN1C(=O)COc2cc(F)c(N3C(=O)C4=C(CCCC4)C3=O)cc21 | inactive | –
19 | CC1(c2ccc(Oc3ccccc3)cc2)OC(=O)N(Nc2ccccc2)C1=O (stereo not given) | inactive | –
20 | COP(=S)(OC)Oc1ccc([N+](=O)[O-])cc1 | inactive | –
21 | Oc1ccc(Cl)cc1Cc1ccccc1 | inactive | –
22 | CC[C@H](C)[C@H]1O[C@]2(C=C[C@@H]1C)C[C@@H]1C[C@@H](C/C=C(\C)[C@@H](O[C@H]3C[C@H](OC)[C@@H](O[C@H]4C[C@H](OC)[C@@H](O)[C@H](C)O4)[C@H](C)O3)[C@@H](C)/C=C/C=C3\CO[C@@H]4[C@H](O)C(C)=C[C@@H](C(=O)O1)[C@]34O)O2 (tested in a mixture with another compound) | inactive | –
23 | Cc1cc(C)nc(NC(=O)NS(=O)(=O)c2ccccc2C(=O)OC2COC2)n1 | inactive | –
24 | CCC(C)(NC(=O)c1cc(Cl)c(C)c(Cl)c1)C(=O)CCl (stereo not given) | inactive | –
25 | COc1cc(OC)nc(NC(=O)NS(=O)(=O)c2cc(NC=O)ccc2C(=O)N(C)C)n1 | inactive | –
26 | CCOC1Oc2ccc(OS(C)(=O)=O)cc2C1(C)C (stereo not given) | inactive | –
27 | N#Cc1c(Cl)c(Cl)c(Cl)c(C#N)c1Cl | inactive | –
28 | CCN(CC)C(=O)SCc1ccc(Cl)cc1 | inactive | –
29 | CCC(C)(C)C(=O)OC1=C(c2ccc(Cl)cc2Cl)C(=O)OC12CCCCC2 | inactive | –
